Measured values as given in PubChem BioAssay (NCI).
This is part of a sample that, as a whole, favours compounds with a hit. Of some 83,000 tested, about 20% had one in any assay.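 Treatment: one concentration, 48 hours, 96-well format. Scoring: percent growth, with anything below 10 considered active.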 Values without a mark were called inactive. Active and inactive are the calls of the source.

Tested on: SR leukemia
Experiment: NCI-60 one-dose screen, 48 h (100 = growth as untreated, 0 = no growth, -100 = all killed)
Conditions: 10 µM

| SMILES | growth |
| --- | --- |
| CSc1cc(SC)ncn1 | 98.2% |
| CCOC(=O)CNC(=O)CCCCSc1ncnc2nc[nH]c12 | 90.6% |
| COc1ccc(OC)c(/C=C/c2nc(SCc3ccccc3)n(-c3ccc(Cl)cc3)n2)c1 | 19.5% |
| c1ccc(C(NC2CC3CCC2C3)c2ccccc2)cc1 (stereo unspecified) | 90.2% |
| CN1CCC2(CC1)NC(=O)c1c(c3ccc(Cl)c(Cl)c3n1C)C2C#N (stereo unspecified) | 39.4% |
| O=[N+]([O-])c1cccc(N=Cc2ccc3c(c2)OCO3)c1 | 102% |
| Nc1cc2c(cc1Cl)-c1ccc([N+](=O)[O-])cc1/C2=N\O | 10.8% |
| COc1ccc(OC)c2c1C(=O)CC2C (stereo unspecified) | 113% |
| N#CSCC1CC(O)(c2ccccc2)CC(c2ccc(Cl)cc2)O1 (stereo unspecified) | 11.4% |
| CCOC(=O)C1CCc2c(ccc3ccccc23)N1CCC#N (stereo unspecified) | 63% |
| Fc1ccc(-c2nnc(-c3c(-c4ccc(F)cc4)nc4ccccn34)o2)cc1 | 47.3% |
| O=C1/C(=C/c2ccc(Cl)cc2)SC(=Nc2ccc(Cl)cc2)N1Cc1nc2ccccc2[nH]1 | 46.6% |
| CO/N=C(/C(=O)NC1C(=O)N2C(C(=O)O)=C(COC(N)=O)CSC12)c1ccco1 (stereo unspecified) | 106% |
| CN(C)CCNC(=O)c1cccn2c(=O)c3cc4ccccc4cc3nc12 | -29.9% (active) |
| Oc1[nH]c2ccc(Cl)cc2c1/C=c1/ccc2c(c1)N=C(c1cccs1)N=2 | 37% |
| Cc1ccc(Nc2nnc(-c3cc(-c4ccncc4)n(-c4ccccc4)n3)s2)cc1 | 63.6% |
